High-throughput results from PubChem.
MARV entry inh: inhibitors of Marburg virus binding or cell entry; Marburg virus pseudotyped entry inhibition, cell reporter; Potency, µM (doses to about 37.8 µM), for the others: top-dose activity change, negative = inhibition, usual class: inhibitors; 300,000 tested, 1.8% active; AID 540276; calls by dose curve; tested in HEK293 cells; further: potency means the concentration at half of the fitted maximal effect; on the % scale 0 is the no-effect control and ±100 the full control effect
Shiga inhibitor: blocks Shiga toxin action in Vero cells. inhibition, % at 38.7 µM. Vero cells, Shiga toxin protein synthesis inhibition reporter. AID 2315. 290,000 tested, 9.2% active; in the data active means inhibition mostly above about 28%, no sharp cut-off; inactive means mostly below about 43%; further: 0% is about no effect
Pf growth 96h: inhibits malaria parasite growth, 96 h; P. falciparum luciferase reporter growth, 96 h; 320,000 tested, 6.9% active; Potency, µM (titrated, usually from 28.7 µM), for inactives: at the highest dose activity change, negative = inhibition, hits mostly inhibitors; further: potency means the concentration at half of the fitted maximal effect; on the % scale 0 is the no-effect control and ±100 the full control effect
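Two-generation exposure (96 h) targets delayed-death phenotype. Reporter parasites carrying integrated firefly luciferase, in red cells at 2% hematocrit and 0.05% parasitemia final, kept at 37 C, 5% CO2; luminescence loss indicates inhibition.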
Lassa entry inh: Lassa virus entry inhibition; Lassa virus pseudotype entry inhibition, cell reporter; 300,000 tested, 1.2% active; Potency, µM (top dose mostly 37.9 µM), for the others: at the highest dose activity change, negative = inhibition, usual class: inhibitors; AID 540256; calls by dose curve; tested in HEK293 cells; further: potency means the concentration at half of the fitted maximal effect; on the % scale 0 is the no-effect control and ±100 the full control effect; nearly all actives have a fitted effect of over 50% in size
Cycloheximide cs: counter-screen hit for Shiga toxin inhibitors, cycloheximide | cell reporter, cycloheximide protein synthesis inhibition counterscreen | max response, % | 300,000 tested, 12% active; in the data active means max response mostly above about 13%, no sharp cut-off; inactive means mostly below about 14%; further: read at 38.3 µM for the half of the compounds with a filed dose; 0% is about no effect
Pf growth 48h: inhibits P. falciparum growth in the first generation, 48 h | P. falciparum luciferase growth in erythrocytes, 48 h | Potency, µM (doses to about 28.7 µM), without a hit: at the highest dose activity change, negative = inhibition, hits mostly inhibitors | 310,000 tested, 5.9% active; further: potency means the concentration at half of the fitted maximal effect; on the % scale 0 is the no-effect control and ±100 the full control effect
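Erythrocytes infected with P. falciparum carrying an integrated firefly luciferase reporter (2% hematocrit, 0.1% parasitemia final) were exposed to compounds in RPMI 1640 with 0.5% Albumax at 37 C, 5% CO2. Growth inhibition was scored as reduced luminescence.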
* marks the source's active call; other numbers are inactive results; u = inconclusive; x = no result given; [ ] = remark or other dose. In the library only some 19% were active in any assay of this set; here they are far more common. Unless noted, the call rests on the fitted dose curve; in most records, active means well fitted inhibition curve with a large enough effect; inconclusive means small, poorly fitted or top-dose-only effect, or another doubt; inactive means no such curve, though single readings can be large or run the other way.

SMILES	MARV entry inh	Shiga inhibitor	Pf growth 96h	Lassa entry inh	Cycloheximide cs	Pf growth 48h
CCOC(=O)Cn1c(N2CCOCC2)nc2c1c(=O)[nH]c(=O)n2C	13%	8	12µM*	-2%	-3	-7%
Cc1ccc2nc(Nc3ccccc3)c(C=O)c(=O)n2c1	6%	8	469%	10%	-3	71%
Cc1cc(C(=O)OCCN2C(=O)c3ccccc3C2=O)c2ccccc2n1	8%	-32	15%	11%	-4	10%
COC(=O)c1cc(Br)ccc1NC(=O)Nc1ccc(C)cc1	6%	x	x	8%	x	x
O=C(Cn1c2ccc(F)cc2c2nc3n(c(=O)c21)CCS3)Nc1ccc(Cl)cc1F	u	-10	0%	-12%	-1	u
Cc1c(O)ccc(/C=N/Nc2ncccc2[N+](=O)[O-])c1O	u	141*	u	u	32*	137%
CC(C)c1onc(C(=O)NC2CCCCC2)c1[N+](=O)[O-]	-1%[46.1 µM]	13	-27%	-5%[46.1 µM]	20	14%
C=CCNC(=O)CN1c2cccc3cccc(c23)S1(=O)=O	x	10	52%	x	1	12%
CC(=O)Nc1nc2nc(-c3ccccc3)cc(-c3ccccc3)n2n1	-8%	-26	41%	-4%	10	u
O=C(/C=C/c1ccccc1)NNC(=O)c1cccs1	u	38	11%	5%	23*	59%
O=C(COc1ccccc1Br)NC1CC1	x	67	32%	x	15*	34%
Cc1cc(CNC(=O)C2CCC(=O)N(Cc3ccccc3F)C2)on1 (configuration not stated)	26%	24	u	12%	7	10%
COc1ccc(C(=O)NCC(c2ccc(F)cc2)N2CCOCC2)cc1S(=O)(=O)N1CCCC1 (configuration not stated)	-16%	-10	10µM*	11%	1	u
COc1ccc(CCNC(=O)C2CCN(S(=O)(=O)c3cccc4nonc34)CC2)cc1OC	0%[46.1 µM]	-17	8.3µM*	0%	1	-12%
C(=C\c1ccccn1)/c1cccnc1	x	67*	107%	x	21*	105%
COc1ccc(OCCC(=O)OCC(=O)NC2CCCCC2)cc1	-26%	x	x	u	x	x
COC(=O)c1cc(-c2ccccc2)sc1N	u	58*	166%	u	26*	x
C/C(=N\NC(=O)c1ccc(NS(=O)(=O)c2cccs2)cc1)c1ccccn1	u	19	12µM*	u	2	u
COc1ccc(CCNC(=O)CN(c2ccccc2OC)S(=O)(=O)c2ccc(C)cc2)cc1	u	-4	100%	7%[46.1 µM]	-2	4.1µM*
Cn1cc(C(=O)C(=O)N2CCN(c3ccccc3)CC2)c2ccccc21	-9%[46.1 µM]	13	u	6%	-6	12%
CCNC(=O)COc1ccc2ccccc2c1	26%	58*	2%	-2%	71*	83%
Cc1csc(NC(=O)Nc2cccc(Cl)c2)n1	u	86*	x	-9%	30*	9%
O=C(C/C=N/OCc1ccc(Cl)cc1Cl)c1ccc(Cl)cc1	-1%	59	-24%	-3%	4	u
CCOC(=O)C1CCN(C(=O)CNC(=O)Cn2c(C)cc3ccccc3c2=O)CC1	1%[46.1 µM]	-3	3.3µM*	-7%[46.1 µM]	-5	3%
CCOC(=O)C1=C(c2ccccc2)NC(SCC(=O)Nc2ccccc2C)=C(C#N)C1c1ccco1 (configuration not stated)	23µM*	-6	27%	u	4	8.3µM*
SMILES	MARV entry inh	Shiga inhibitor	Pf growth 96h	Lassa entry inh	Cycloheximide cs	Pf growth 48h
N/C(=N\OC(=O)COc1ccc2ccccc2c1Br)c1cccnc1	x	103*	45%	x	16*	3%
O=C(NCC1CC1)Nc1ccccc1	2%[46.1 µM]	0	u	-18%[46.1 µM]	10	34%
COc1ccc(Nc2ncccc2C(=O)Nc2ccccc2)cc1	-9%	-3	33%	2%	7	-62%
N#C/C(C(=O)N1CCOCC1)=C1/SC(Cc2ccccc2)C(=O)N1c1ccccc1 (configuration not stated)	20%	-5	20%	-6%	2	10%
COc1ccc(N2CCN(C(=O)CN(c3ccc(OC)cc3)S(=O)(=O)c3ccccc3)CC2)cc1	u	-2	-8%	u	-2	12µM*
O=C(NCc1cccnc1)c1ccccc1-c1ccccc1	1%[46.1 µM]	13	-22%	1%	1	7%
Cc1ccc(C(=O)Nc2ccc(C(=O)NCC3CCCO3)cc2)cc1 (configuration not stated)	x	-3	u	x	1	-7%
CCSc1nc2ccccc2n1C(=O)/C=C\c1ccc(OC)c(OC)c1	13µM*	-13	u	u	-4	u
CCN1CCN(c2ccc(S(=O)(=O)N3CCOCC3)cc2NC(=O)/C=C/c2ccc(C)cc2)CC1	u	x	u	-24%	x	-98%
C=CCCC1(CC(C)C)C(=O)NC(=S)NC1=O	8%	x	x	4%	x	x
Cc1nc([N+](=O)[O-])c(C(=O)OCc2cccc(Br)c2)n1C	8%[46.1 µM]	28	7.4µM*	6%[46.1 µM]	8	2%
COc1ccc(C)cc1NC(=O)C(c1ccccc1)N1CCN(CC(=O)N2CCOCC2)CC1 (configuration not stated)	-14%	x	u	-20%	x	9.3µM*
N#CC(C#N)=C(N)/C(C#N)=C/c1ccc(O)cc1	23%	x	x	3%	x	x
Clc1cccc(Cl)c1CSc1nnc(-c2sccc2-n2cccc2)o1	u	95*	u	1%	20*	u
CN(C)S(=O)(=O)n1cc(/C=C(\NC(=O)c2ccccc2)C(=O)NCCCn2ccnc2)c2ccccc21	-2%[46.1 µM]	-13	u	1%[46.1 µM]	-6	u
C[n+]1cccc(C(=O)[O-])c1	x	x	-1%	x	x	12%
Cc1nnc(SCc2cc(=O)[nH]c(Nc3nc(C)c4cc(C)c(C)cc4n3)n2)s1	-10%[46.1 µM]	-14	u	-7%[46.1 µM]	-2	-12%
CC(C)[C@H](NC(N)=O)C(=O)Nc1ccc(OCc2ccccc2)cc1	-1%[46.1 µM]	22	98%	12%	6	52%
O=C(COc1ccc(S(=O)(=O)NCc2ccccc2)cc1Cl)NCc1ccncc1	-1%[46.1 µM]	-18	-8%	-8%	-2	-8%
Cc1cccnc1NC(=O)CCNC(=O)c1ccc(Br)cc1	x	-6	-15%	x	-2	10%
NC1=NC[C@H](Cc2ccccc2)N1CCc1cccc(F)c1	x	1	3.7µM*	x	-4	5.9µM*
CCc1ccc(C2=NN(C(C)=O)C(c3ccco3)C2)cc1 (configuration not stated)	x	79*	-5%	x	34*	52%
CCCCC(=O)Nc1cccc(-c2cn3ccsc3n2)c1	u	47*	u	u	34*	106%
